In ChEMBL document CHEMBL4513141, “CO-ADD screening of NIH (USA) - Clinical Collection” (2021):
Results with a measured potency or affinity are listed apart.

These compounds were tested on Candida albicans. Conditions: 20 µM.

| Structure (SMILES) | Inhibition [%] |
| --- | --- |
| CCCCC[C@H](O)/C=C/[C@H]1[C@H](O)CC(=O)[C@@H]1CCCCCCC(=O)O [ALPROSTADIL] | 3.09 |
| CC(=O)CCCCn1cnc2c1c(=O)n(C)c(=O)n2C [LOMIFYLLINE] | 2.63 |
| CCCc1nc2c(C)cc(-c3nc4ccccc4n3C)cc2n1Cc1ccc(-c2ccccc2C(=O)O)cc1 | 1.9 |
| OC[C@H]1O[C@@H](Oc2cc(O)cc(/C=C/c3ccc(O)cc3)c2)[C@H](O)[C@@H](O)[C@@H]1O [PICEID] | 3.19 |
| CC(=O)[C@@]1(O)CC[C@H]2[C@@H]3C[C@H](C)C4=CC(=O)CC[C@]4(C)[C@H]3CC[C@@]21C | 2.87 |
| O=C1[C@H](CC[C@H](O)c2ccc(F)cc2)[C@@H](c2ccc(O)cc2)N1c1ccc(F)cc1 [EZETIMIBE] | -1 |
| CC(C)(C)NCC(O)COc1cccc2c1CC(O)C(O)C2 (configuration not stated) [NADOLOL] | 1.18 |
| C=C1/C(=C\C=C2/CCC[C@]3(C)[C@@H]([C@H](C)/C=C/[C@@H](O)C4CC4)CC[C@@H]23)C[C@@H](O)C[C@@H]1O [CALCIPOTRIENE] | 0.06 |
| CN(C)CCCSc1ccccc1NC(=O)/C=C/c1ccccc1.Cl.O | 2.74 |
| CN(C/C=C/C#CC(C)(C)C)Cc1cccc2ccccc12.Cl [TERBINAFINE HYDROCHLORIDE] | 32.9 |
| CCCCC(=O)N(Cc1ccc(-c2ccccc2-c2nnn[nH]2)cc1)[C@H](C(=O)O)C(C)C | 3.96 |
| CCCCC1=NC2(CCCC2)C(=O)N1Cc1ccc(-c2ccccc2-c2nnn[nH]2)cc1 [IRBESARTAN] | -0.2 |
| CC(=CCC1=C(C)C(=O)c2ccccc2C1=O)CCCC(C)CCCC(C)CCCC(C)C (configuration not stated) | 3.2 |
| CC(N/C(=N\C#N)Nc1ccncc1)C(C)(C)C.O (configuration not stated) | 1.29 |
| CN(C)[C@@H]1C(=O)C(C(=O)NCN2CCCC2)=C(O)[C@@]2(O)C(O)=C3C(=O)c4c(O)cccc4[C@@](C)(O)C3CC12 (some centres not stated) | 0.75 |
| CCN(CC)CC1CCCCN1CC(=O)N1c2ccccc2C(=O)Nc2cccnc21 (configuration not stated) [OTENZEPAD] | 3.03 |

| Structure (SMILES) | Inhibition [%] |
| --- | --- |
| CCCN1CCCC[C@H]1C(=O)Nc1c(C)cccc1C.Cl [ROPIVACAINE HYDROCHLORIDE] | 3.24 |
| Cl.Nc1c2c(nc3ccccc13)CCCC2 [TACRINE HYDROCHLORIDE] | 1.65 |
| CCC(=O)OCC(=O)[C@@]1(OC(=O)CC)[C@@H](C)C[C@H]2[C@@H]3CCC4=CC(=O)C=C[C@]4(C)[C@@]3(Cl)[C@@H](O)C[C@@]21C [BECLOMETHASONE DIPROPIONATE] | 3.12 |
| CN(C)CCC[C@@]1(c2ccc(F)cc2)OCc2cc(C#N)ccc21.O=C(O)C(=O)O [ESCITALOPRAM OXALATE] | 3.94 |
| Nc1ncnc2c1ncn2[C@@H]1O[C@H](CO)[C@@H](O)[C@@H]1O [VIDARABINE] | 4.29 |
| CC1(C)O[C@@H]2C[C@H]3[C@@H]4C[C@H](F)C5=CC(=O)C=C[C@]5(C)[C@@]4(F)[C@@H](O)C[C@]3(C)[C@]2(C(=O)CO)O1 [FLUOCINOLONE ACETONIDE] | 5.45 |
| CN1C(=O)CC[C@H]1c1cccnc1 [COTININE] | 4.46 |
| CSc1nc2cc(Cl)c(Oc3cccc(Cl)c3Cl)cc2[nH]1 [TRICLABENDAZOLE] | 7.82 |
| CC1(C)O[C@@H]2C[C@H]3[C@@H]4C[C@H](F)C5=CC(=O)C=C[C@]5(C)[C@H]4[C@@H](O)C[C@]3(C)[C@]2(C(=O)CO)O1 [FLUNISOLIDE] | 7.13 |
| Cl.Clc1ccc2nsnc2c1NC1=NCCN1 [TIZANIDINE HYDROCHLORIDE] | 3.84 |
| CCOC(=O)[C@@H](CCc1ccccc1)N[C@@H](C)C(=O)N1CCC[C@H]1C(=O)O.O=C(O)/C=C\C(=O)O | 0.69 |
| CC(C)C[C@H](NC(=O)[C@@H](O)[C@H](N)Cc1ccccc1)C(=O)O [UBENIMEX] | 0.73 |
| O=C(O)c1cc(-c2ccc(F)cc2F)ccc1O [DIFLUNISAL] | 13.4 |
| CCCCc1nc(Cl)c(CO)n1Cc1ccc(-c2ccccc2-c2nnn[n-]2)cc1.[K+] [LOSARTAN POTASSIUM] | 5 |
| O=C(CCCN1CC=C(n2c(=O)[nH]c3ccccc32)CC1)c1ccc(F)cc1 [DROPERIDOL] | 4.22 |
| CN[C@@H]1[C@H](O)[C@H](NC)[C@H]2O[C@@]3(O)C(=O)C[C@@H](C)O[C@H]3O[C@@H]2[C@H]1O.Cl.Cl.Cl.O.O.O | 2.22 |
